IL1B secr inh: blocks inflammasome-driven IL-1 beta release; THP-1 LPS/ATP IL-1B secretion, AlphaLISA, 16 h; hits give low values; activity change, % at 57.5 µM; hit rate 4.7% among 360,000; in the data active = activity change below about -50%; inconclusive = mostly about -30% to -49%; also: % is scaled to controls: 0 for no effect and ±100 for the full control effect
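Secreted IL-1B measured by AlphaLISA bead assay after 16 h compound exposure of THP-1 cells; compounds (final up to 57.5 uM) added 1 h before LPS (250 ng/mL) and ATP (1.25 mM) stimulation; lower signal means less secretion.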
D3 antag: antagonists of human D3 dopamine receptor; hit rate 2.5% among 360,000; D3R cells, DiscoveRx beta-arrestin luminescence, antagonist mode; hits give low values; P35462; max response, negative = inhibition, %; in the data active = max response below about -50%; inconclusive = no clear call, values can overlap the other calls; also: % is scaled to controls: 0 for no effect and ±100 for the full control effect
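Cells plated overnight at 1500 cells/well, then exposed to library compounds with dopamine controls for 90 minutes at 37 degrees C. DiscoveRx reagent added for 30–60 minutes at room temperature; luminescence read, quantitative HTS format.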
DT40 TDP1 CPT: DT40-hTDP1 cell growth loss with CPT; chicken DT40 Tdp1-/-;hTDP1 cells + 20 nM CPT, ATP luminescence, 48 h; Potency, µM (highest dose often 46.2 µM), for inactives: top-dose activity change, negative = growth inhibition, actives largely listed as inhibitors; hit rate 12% among 420,000; also: potency is read from the fitted curve at half-maximal effect; % is scaled to controls: 0 for no effect and ±100 for the full control effect; nearly all actives have a fitted effect of over 55% in size
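Cell growth measured by CellTiter-Glo luminescence after a minimum 48 h, 37 C compound exposure with 20 nM CPT in Tdp1-knockout DT40 cells stably expressing hTDP1, seeded 400/well; qHTS titration format.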
ClpP mod: qHTS Assay for Activators of ClpP; Potency, µM (titrated, usually from 57.5 µM), inactives show top-dose activity change, negative = active; purified B. subtilis ClpP, FRET peptide cleavage, 20 min; AID 651965, 2013; ATP-dependent Clp protease proteolytic subunit (Bacillus subtilis (strain 168)), P80244; hit rate 1.9% among 340,000; active = well fitted falling curve with a large enough effect; inconclusive = small, poorly fitted or top-dose-only effect; inactive = no such curve, though single readings can be large or run the other way; also: potency is read from the fitted curve at half-maximal effect; the source files actives as falling curves though it sought activators and does not explain the sign; nearly all actives have a fitted effect of over 65% in size
Target sequence (P80244 whole entry, looked up): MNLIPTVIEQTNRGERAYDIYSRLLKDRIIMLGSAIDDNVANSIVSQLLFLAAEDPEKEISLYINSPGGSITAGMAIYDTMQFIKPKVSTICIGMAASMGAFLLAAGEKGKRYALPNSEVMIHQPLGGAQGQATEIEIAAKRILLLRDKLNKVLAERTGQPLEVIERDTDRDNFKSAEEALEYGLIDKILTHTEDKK
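Purified B. subtilis ClpP, 10 microg/mL final in Tris/HCl pH8 with KCl, BSA, glycerol and Tween-20, cleaved an Abz/nitrotyrosine-quenched decapeptide. Fluorescence (ex 320, em 430) was read at 0 and 20 min at room temperature. Delta was normalized to 5.8 microM ADEP and DMSO/no-enzyme controls.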
DRD3 agonist: activates the human D3 dopamine receptor; hit rate 0.58% among 410,000; max activation, %; AID 652048; P35462; D3R DiscoveRx beta-arrestin cells, luminescence, 90 min; in the data active = max activation above about 30%; also: 0% is about no effect
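Agonist-mode cell screen: cells plated at 1500/well and incubated overnight at 37 °C, then exposed to library compounds for 90 min at 37 °C. Detection reagent was added for 30–60 min at room temperature, and luminescence was read.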
TDP1 cell noCPT: qHTS for Inhibitors of human tyrosyl-DNA phosphodiesterase 1 (TDP1): qHTS in cells in absence of CPT | DT40 Tdp1-/- hTDP1 cells, no CPT, ATP luminescence, 48 h | Potency, µM (titrated, usually from 46.2 µM), for the others: top-dose activity change, negative = growth inhibition, most hits filed as inhibitors | hit rate 15% among 420,000 | AID 686978, 2013; also: potency is read from the fitted curve at half-maximal effect; % is scaled to controls: 0 for no effect and ±100 for the full control effect; nearly all actives have a fitted effect of over 55% in size
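Growth of hTDP1-complemented DT40 Tdp1-knockout cells is measured by ATP luminescence after at least 48 hr compound exposure at 37 °C, with DMSO substituting for the 20 nM CPT used in the parallel screen.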
* marks the source's active call; other numbers are inactive results; ? = inconclusive; / = no result shown. Sampled rows, rich in hits. Any-hit rate of the full collection: about 21%. Unless noted, calls follow the shape of the dose curve; as a rule, active = well fitted inhibition curve with a large enough effect; inconclusive = small, poorly fitted or top-dose-only effect; inactive = flat fitted curve, though single readings scatter.

SMILES | IL1B secr inh | D3 antag | DT40 TDP1 CPT | ClpP mod | DRD3 agonist | TDP1 cell noCPT
C1=C(c2ccc(-c3ccccc3)cc2)Nc2ncnn2C1c1ccco1 (stereo not drawn) | 41 | 28 | 21µM* | 16µM* | 24 | 16µM*
CCCC(=O)Nc1ccc(NC(=O)c2ccccn2)cn1 | -9 | 16 | -26% | -5% | 2 | ?
Nc1ccccc1C(=O)NCc1ccc(F)cc1 | -7 | 24 | -2% | 5% | 3 | -19%
COc1ccc2[nH]c(C)c(-c3csc(N)n3)c2c1 | 12 | 7 | -3% | -5% | 1 | 11%
O=C1CC(c2ccccc2)(c2ccccc2)c2ccccc21 | -10 | -26 | 0% | 32µM* | -1 | -4%
COc1ccc(OC)c(COC(=O)c2cc([N+](=O)[O-])ccc2N2CCOCC2)c1 | 44 | ? | 7.3µM* | 1% | -5 | 4.1µM*
COc1ccc(C2c3c(-c4ccccc4)n[nH]c3C(=O)N2c2ccc(C(=O)O)cc2)cc1 (stereo not drawn) | 9 | 5 | 1% | -3% | 11 | -1%
CCc1ccccc1-n1c(SCC(=O)N2CCCC2)nnc1-c1ccccn1 | -10 | 15 | ? | -5% | 0 | 20µM*
COc1ccc(NC2=Nc3ccccc3N[C@@]23C[C@H]2CCCC(=O)N4CC[C@@H](C3)[C@@H]24)cc1 | 25 | -68* | ? | -2% | -41 | ?
CCCN1CNc2c(c(=O)[nH]c(=S)n2CCc2ccc(OC)cc2)C1 | / | / | 7% | 0% | / | -18%
CCCCNC(=O)c1nc(-c2cccs2)oc1-c1ccc(Cl)cc1 | -5 | 20 | ? | 4% | 2 | 15µM*
COc1ccccc1NC(=O)c1cc2c(C)nn(-c3ccccc3)c2s1 | / | / | ? | ? | 7 | 23µM*
COCCNC(=O)CCCn1c(=O)[nH]c2ccsc2c1=O | / | / | -1% | -2% | 6 | -9%
CCOCCCNC(=O)c1ccc(NC(=O)N2CCCCc3ccccc32)cc1 | / | / | ? | 4% | -6 | ?
O=C(CCN1CCOCC1)c1ccccc1 | -72* | -19 | 2.6µM* | -1% | -6 | 3.5µM*
O=C(/C=C/c1cccc([N+](=O)[O-])c1)OCC1CCCO1 (stereo not drawn) | -16 | 3 | 0% | -1% | 3 | 25%
Cc1c(COc2ccc3ccccc3c2)nnn1CC(=O)NS(=O)(=O)c1ccccc1C(F)(F)F | 29 | 13 | 0% | 2% | 0 | 24%
Cc1ccc2[nH]c(C(F)(F)F)cc(=O)c2c1 | / | 8 | ? | / | -9 | 12µM*
CCc1nn2c(=O)cc(COC(=O)c3cccc(NC(=O)c4ccccc4C)c3)nc2s1 | / | / | 21µM* | ? | 3 | 15µM*
COc1cccc(CNn2c(-c3cccc(C)c3)nc3ccccc3c2=O)c1 | -71* | 8 | ? | 0% | 11 | 18µM*
Cc1oc(-c2ccc(-c3ccccc3)cc2)nc1CN(CCO)C(C)C | -82* | -16 | 15% | / | -4 | ?
Cc1cc(C)cc(NC(=O)CCCc2nc(-c3ccco3)no2)c1 | / | / | 31% | -3% | -4 | -4%
O=C1[C@H]2CCCC[C@H]2C(=O)N1CCCCN1CCN(c2nsc3ccccc23)CC1 | -65* | -116* | 21µM* | -15% | -57 | 13µM*
Cc1ccc(Nc2nc(Nc3ccc(Cl)cc3)nc(N3CCOCC3)n2)cc1 | / | / | 11µM* | 7% | / | 18µM*

Bioassay records (PubChem)
